This is a sample that favours compounds with a hit; in the whole collection about 21% have one here.
TDP1 cell CPT – qHTS for Inhibitors of human tyrosyl-DNA phosphodiesterase 1 (TDP1): qHTS in cells in presence of CPT; chicken DT40 Tdp1-/-;hTDP1 cells + 20 nM CPT, ATP luminescence, 48 h; Potency, µM (highest dose often 46.2 µM), inactives show top-dose activity change, negative = growth inhibition, usual class: inhibitors; 12% of 420,000 active; AID 686979, 2013; note: potency is the fitted concentration of half-maximal effect; nearly all actives have a fitted effect of over 55% in size
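Chicken DT40 Tdp1-/- cells complemented with human TDP1, 400 cells/well, exposed to compounds plus 20 nM camptothecin for at least 48 h at 37 C; viability read as ATP content by CellTiter-Glo luminescence.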
IL-1B inflam inh – qHTS for Inhibitors of Inflammasome Signaling: IL-1-beta AlphaLISA Primary Screen; THP-1 LPS/ATP IL-1B secretion, AlphaLISA, 16 h; active compounds read low; activity change, % at 57.5 µM; 4.7% of 360,000 active; in the data active = activity change below about -50%; inconclusive = mostly about -30% to -49%
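THP-1 cells pretreated 1 hr with compounds (up to 57.5 uM final), then stimulated with LPS (250 ng/mL final) plus ATP (1.25 mM final); secreted IL-1B measured by AlphaLISA after 16 hr, decreased signal indicating inhibition.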
Gal4-VP16 FLuc – VP16 counterscreen qHTS for inhibitors of ROR gamma transcriptional activity; 3.5% of 310,000 active; Drosophila S2 Gal4-VP16 UAS-luciferase, luminescence, 20 h; AID 2546, 2010; Potency, µM (series often up to 53.6 µM), for inactives: at the top dose activity, negative = inhibition, usual class: inhibitors;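 note: Gal4-VP16 expression switched on by copper sulfate through the metallothionein promoter; potency is the fitted concentration of half-maximal effect; nearly all actives have a fitted effect of over 50% in size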
ELG1 DNA repair – qHTS screen for small molecules that inhibit ELG1-dependent DNA repair in human embryonic kidney (HEK293T) cells expressing luciferase-tagged ELG1 | 2.3% of 330,000 active | Potency, µM (top dose mostly 46.1 µM), inactives show at the highest dose activity change, negative = inhibition, most hits filed as inhibitors | HEK293T ELG1-luciferase reporter, luminescence, 16 h; DNA damage induced by 5-fluorouridine; note: potency is the fitted concentration of half-maximal effect; nearly all actives have a fitted effect of over 55% in size
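Luminescence from the luciferase reporter, measured 30 min after ONE-Glo reagent at room temperature, was the read-out. Beforehand, 2,000 cells per well were exposed for 16 hr at 37 °C to 5-fluorouridine together with compound or vehicle.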
RORgamma inh – qHTS for inhibitors of ROR gamma transcriptional activity. Potency, µM (top dose mostly 53.6 µM), without a hit: at the highest dose activity change, negative = inhibition, usual class: inhibitors. Drosophila S2 Gal4-RORgamma UAS-luciferase reporter, 20 h. AID 2551, 2010. 5.4% of 310,000 active; note: potency is the fitted concentration of half-maximal effect; nearly all actives have a fitted effect of over 60% in size
Target sequence (P51450 whole entry, looked up, the tested form may be a part): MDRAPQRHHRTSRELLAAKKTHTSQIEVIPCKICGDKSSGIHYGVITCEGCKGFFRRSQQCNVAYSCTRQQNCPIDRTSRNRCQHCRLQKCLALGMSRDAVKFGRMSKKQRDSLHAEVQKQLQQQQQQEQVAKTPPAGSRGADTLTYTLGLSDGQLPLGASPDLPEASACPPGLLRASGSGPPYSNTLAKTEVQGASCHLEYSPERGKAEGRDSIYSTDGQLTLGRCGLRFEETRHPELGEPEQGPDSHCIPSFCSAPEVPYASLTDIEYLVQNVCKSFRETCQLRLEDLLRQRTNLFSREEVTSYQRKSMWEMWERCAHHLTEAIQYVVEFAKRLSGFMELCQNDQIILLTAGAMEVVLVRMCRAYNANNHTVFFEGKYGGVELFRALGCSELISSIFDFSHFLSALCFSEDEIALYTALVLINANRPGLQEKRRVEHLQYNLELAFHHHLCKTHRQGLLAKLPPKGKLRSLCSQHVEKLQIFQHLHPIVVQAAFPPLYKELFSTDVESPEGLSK
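Stable Schneider cell line, Gal4 DNA-binding domain fused to ROR gamma, UAS-luciferase. Cmpd 1 hr RT → CuSO4 700 uM final → 20 hr RT → luciferase reagent 10 min → luminescence.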
DT40 TDP1 no CPT – qHTS for Inhibitors of human tyrosyl-DNA phosphodiesterase 1 (TDP1): qHTS in cells in absence of CPT. DT40 Tdp1-/- hTDP1 cells, no CPT, ATP luminescence, 48 h. Potency, µM (highest dose often 46.2 µM), for the others: at the top dose activity change, negative = growth inhibition, most hits filed as inhibitors. 15% of 420,000 active; note: potency is the fitted concentration of half-maximal effect; nearly all actives have a fitted effect of over 55% in size
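Stably hTDP1-transfected Tdp1-null chicken DT40 cells were treated with library compounds minus camptothecin and grown for at least 48 hr at 37 °C, after which cellular ATP was quantified by luminescence.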
* = called active by the depositor. Unless noted, calls come from the whole dose curve; as a rule, active = well fitted curve in the direction sought with a large enough effect; inconclusive = small, poorly fitted or top-dose-only effect, or another doubt; inactive = no such curve, though single readings can be large; an effect the other way counts as inactive or inconclusive. % is set by controls: 0 for no effect and ±100 for the full control effect.

COc1cc(C2c3cc4c(cc3C(O[C@@H]3OC5COC(c6cccs6)OC5C(O)C3O)C3COC(=O)C23)OCO4)cc(OC)c1O (some centres not stated) was read as Gal4-VP16 FLuc inconclusive and RORgamma inh -43%.
Screening COc1ccc(C(c2nnnn2C2CCCC2)N2CCN(c3ccccc3)CC2)cc1 (configuration not stated) returned TDP1 cell CPT inconclusive, IL-1B inflam inh inconclusive, Gal4-VP16 FLuc -14%, ELG1 DNA repair -30%, RORgamma inh -5% and DT40 TDP1 no CPT inconclusive.
Screening COc1ccc(S(=O)(=O)Nc2ccc(F)cc2)cc1N(C)S(=O)(=O)c1ccc(Cl)cc1 returned TDP1 cell CPT inconclusive, IL-1B inflam inh -94*, Gal4-VP16 FLuc -11%, ELG1 DNA repair -3%, RORgamma inh -2% and DT40 TDP1 no CPT inconclusive.
`Cc1ccccc1NC(=O)Cn1c(O)c(N=NC(=O)c2ccccc2O)c2ccccc21` gave TDP1 cell CPT inconclusive, IL-1B inflam inh 0, Gal4-VP16 FLuc inconclusive, ELG1 DNA repair 9%, RORgamma inh 23% and DT40 TDP1 no CPT 5.8µM*.
`O=C(Nc1ccccc1F)c1ccc2sc([C@H]3C[C@H](O)[C@@H](CO)O3)nc2c1` gave TDP1 cell CPT inconclusive, IL-1B inflam inh 19 and DT40 TDP1 no CPT inconclusive.
Screening CC1=C(CC[C@@H](C)CO)OC2CC3C4CCC5CC(O)CCC5(C)C4CC(=O)C3(C)C12 (some centres not stated) returned TDP1 cell CPT inconclusive, IL-1B inflam inh -66* and DT40 TDP1 no CPT inconclusive.
Cc1cccc(NC(=S)N/N=C/c2ccc([N+](=O)[O-])s2)c1 was read as TDP1 cell CPT 13µM*, IL-1B inflam inh 0, Gal4-VP16 FLuc 3.2µM*, ELG1 DNA repair inconclusive, RORgamma inh 1.3µM* and DT40 TDP1 no CPT 7.9µM*.
Cc1[nH]c2ccccc2c1SCCN was read as TDP1 cell CPT inconclusive, IL-1B inflam inh -15 and DT40 TDP1 no CPT inconclusive.
For CCC(=O)N1c2ccccc2CC1C(=O)NCCN1CCN(c2cccc(C(F)(F)F)c2)CC1 (configuration not stated) the results were TDP1 cell CPT 16µM* and DT40 TDP1 no CPT 29µM*.
O=C(C1CC1)N1CCc2cc(S(=O)(=O)NCC3COc4ccccc4O3)ccc21 (configuration not stated) was read as TDP1 cell CPT inconclusive, IL-1B inflam inh -8, Gal4-VP16 FLuc -25%, ELG1 DNA repair -4%, RORgamma inh inconclusive and DT40 TDP1 no CPT 15µM*.
`CC(C)CCNC(=O)c1ccc(CSCc2cccc(F)c2)o1` gave TDP1 cell CPT inconclusive, IL-1B inflam inh -63*, Gal4-VP16 FLuc 12%, ELG1 DNA repair 5%, RORgamma inh 17% and DT40 TDP1 no CPT -29%.
Screening NC(=O)c1cnccn1 returned TDP1 cell CPT -1%, IL-1B inflam inh -9, Gal4-VP16 FLuc -5%, ELG1 DNA repair 8%, RORgamma inh 8% and DT40 TDP1 no CPT 5%.
CCN1CCN(C(=O)c2cnn3c(C(F)F)cc(-c4ccc(C)cc4)nc23)CC1 was read as TDP1 cell CPT -19%, IL-1B inflam inh inconclusive, Gal4-VP16 FLuc -1%, ELG1 DNA repair inconclusive, RORgamma inh 11% and DT40 TDP1 no CPT inconclusive.
`Cc1ccc(NC(=O)Cn2nnc(C(=O)NCc3cccs3)c2N)cc1F` gave TDP1 cell CPT -6%, IL-1B inflam inh 47, Gal4-VP16 FLuc 6%, ELG1 DNA repair inconclusive, RORgamma inh -5% and DT40 TDP1 no CPT 25%.

Compound activity (PubChem)
